“And” between values parts separate entries of the source, which are not always exact repeats. Equal values may be shown once. Records with an inconclusive call do not appear. Entries that show only a call come without a potency. A structure can be active in one record and inactive in another. The source made the active and inactive calls. Calls come from the whole dose curve; as a rule, active = well fitted inhibition curve with a large enough effect in the repeat runs; inconclusive = weak or mixed curves; inactive = no such curve, though single readings can be large or run the other way.

Potency data for 36 compounds are collected here from PubChem BioAssay (Tox21).
Note: nearly all actives have a fitted effect of over 50% in size.
Potency is the fitted concentration of half-maximal effect.

For the first assay, the target named is Cytochrome P450 2C9 (Homo sapiens) (UniProt P11712). The assay can be described thus: Cytochrome P450 Family 2 Subfamily C Member 9 (CYP2C9) small molecule antagonists: luciferase reporter qHTS assay (AID 1671198). The conditions noted are these: P450-Glo CYP2C9 enzyme assay, luciferin luminescence; series mostly up to 115 µM. In short, it runs like this: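 P450-Glo proluciferin substrate with CYP2C9 enzyme; 10 min RT preincubation, then NADPH regeneration 1 h at 37C; luciferin detection reagent 20 min RT, luminescence in relative luminescence units.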
Cytochrome P450 2C9 (Homo sapiens), sequence (P11712 whole entry, looked up): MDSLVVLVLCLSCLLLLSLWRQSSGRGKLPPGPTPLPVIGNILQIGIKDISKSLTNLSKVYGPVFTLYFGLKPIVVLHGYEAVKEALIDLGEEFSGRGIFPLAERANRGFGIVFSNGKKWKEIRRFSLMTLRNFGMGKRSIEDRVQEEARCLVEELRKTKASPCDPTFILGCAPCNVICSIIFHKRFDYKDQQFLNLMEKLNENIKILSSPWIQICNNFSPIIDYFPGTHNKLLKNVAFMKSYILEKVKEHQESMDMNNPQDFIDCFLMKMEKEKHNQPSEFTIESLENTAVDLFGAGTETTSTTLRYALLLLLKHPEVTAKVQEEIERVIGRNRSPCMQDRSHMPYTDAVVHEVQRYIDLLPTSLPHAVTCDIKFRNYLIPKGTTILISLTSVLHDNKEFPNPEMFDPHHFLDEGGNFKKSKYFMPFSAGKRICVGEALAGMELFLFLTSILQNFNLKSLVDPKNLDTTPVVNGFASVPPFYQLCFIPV
(In a reporter assay the amount or activity of a reporter protein is the signal.)
For `CCOCCOCCO`, the Potency entry is “inactive”.
Take `CC1=CCC(C(C)(C)O)CC1` (configuration not stated): the Potency result was “inactive”.
The same measure, in the same setting: the value for `CC(=O)Oc1ccccc1C(=O)Nc1ncc([N+](=O)[O-])s1` was 4.57 µM (active) and 2.75 µM (active).
For the compound `CC(=O)c1ccccn1`, the Potency entry is “inactive”.
Still for that read-out and setting: in the case of `Cc1cccc(N(C)C(=S)Oc2ccc3ccccc3c2)c1` it was 8.94 µM (active) and 6.92 µM (active); in that of `NC=O`, “inactive”.
Same read-out and setting: the value for `O=CCCCC=O` was “inactive”; that for `COc1ccc(C(=O)CC(=O)c2ccc(C(C)(C)C)cc2)cc1` was 21.5 µM (active).
Same read-out and setting: the value for `Cc1[nH]c(=O)c(C#N)cc1-c1ccncc1` was 29.1 µM (active); that for `Nc1ncnc2nc[nH]c12` was “inactive”; that for `O=C(COc1ccc(Cl)cc1)N1CCN(Cc2ccc3c(c2)OCO3)CC1` was 28.3 µM (active) and 13.8 µM (active).
On to `Cc1c(C(N)=O)cc([N+](=O)[O-])cc1[N+](=O)[O-]`, for which the Potency entry is “inactive”.
As for `O=Cc1ccccc1O`, the Potency entry is “inactive”.
Turning to `C[Si](C)(C)O[Si](C)(C)C`, the Potency entry is “inactive”.
Still for that read-out and setting: the value for `O=C(O)c1ccccc1Nc1cccc(C(F)(F)F)c1` was 63.3 µM (active); that for `CN(C)CCN(Cc1cccs1)c1ccccn1` was “inactive”; that for `O=C(/C=C/c1ccccc1)OCc1ccccc1` was 17.8 µM (active) and 13.8 µM (active).
Still for that read-out and setting: in the case of `CCCC(=O)O` it was “inactive”; in that of `C[C@]12CC[C@H]3[C@@H](CCC4=CC(=O)CC[C@@]43C)[C@@H]1CC[C@@H]2C(=O)CO`, 39.9 µM (active) and 27.5 µM (active).
Same read-out and setting: in the case of `OC[C@H]1O[C@@H]2O[C@H]3[C@H](O)[C@@H](O)[C@@H](O[C@H]4[C@H](O)[C@@H](O)[C@@H](O[C@H]5[C@H](O)[C@@H](O)[C@@H](O[C@H]6[C@H](O)[C@@H](O)[C@@H](O[C@H]7[C@H](O)[C@@H](O)[C@@H](O[C@H]8[C@H](O)[C@@H](O)[C@@H](O[C@H]1[C@H](O)[C@H]2O)O[C@@H]8CO)O[C@@H]7CO)O[C@@H]6CO)O[C@@H]5CO)O[C@@H]4CO)O[C@@H]3CO` it was “inactive”.
For `CCCCC(CC)COCC1CO1` (configuration not stated), the Potency result is “inactive”.
Still for that read-out and setting: the value for `Nc1ncn([C@@H]2O[C@H](CO)[C@@H](O)[C@H]2O)c(=O)n1` was “inactive”; that for `CCOC(=O)C(C#N)=C(c1ccccc1)c1ccccc1` was 5.03 µM (active) and 4.9 µM (active); that for `C[C@]12CCC(=O)C=C1CC[C@@H]1[C@@H]2C(=O)C[C@@]2(C)[C@H]1CC[C@]2(O)C(=O)CO` was “inactive”.
On the same count and under the same terms, in the case of `Nc1ccc(Nc2ccccc2)cc1` it was 15.7 µM (active) and 25.2 µM (active) and 10 µM (active); in that of `CCCCC(CC)COC(=O)c1ccc(N(C)C)cc1` (configuration not stated), 31.9 µM (active) and 17.8 µM (active) and 15.5 µM (active); in that of `C=C(C)C1CC=C(C)CC1` (configuration not stated), “inactive”.
In the case of `Nc1ccc(S(=O)(=O)Nc2cnc3ccccc3n2)cc1`, the Potency was 11.2 µM (active) and 15.5 µM (active).
Consider `CCCc1c(OCCCCc2nn[nH]n2)ccc(C(C)=O)c1O`, for which the Potency is 159 nM (active) and 246 nM (active).
Same read-out and setting: in the case of `O=S(=O)(O)c1ccc(O)cc1` it was “inactive”.
`S=C(NC1CCCCC1)NC1CCCCC1`: the Potency is 12.4 µM (active) and 35.6 µM (active).
On the same count and under the same terms, the value for `CCCCOCCOCCO` was “inactive”; that for `C#C[C@]1(O)CC[C@H]2[C@@H]3CCc4cc(OC)ccc4[C@H]3CC[C@@]21C` was 5.64 µM (active) and 6.92 µM (active).

The target in a further assay is Cytochrome P450 1A2 (Homo sapiens) (UniProt P05177). The assay can be described thus: Cytochrome P450 Family 1 Subfamily A Member 2 (CYP1A2) small molecule antagonists: luciferase reporter qHTS assay (AID 1671199). The conditions noted are these: P450-Glo CYP1A2 enzyme, luciferin luminescence, 1 h; series mostly up to 115 µM. The method in brief: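 Luminescence readout (relative luminescence units) after luciferin detection reagent, 20 min RT. Preceded by 1 h room-temperature CYP1A2 reaction with NADPH regeneration solution following 10 min compound preincubation with enzyme and proluciferin substrate. Furafylline positive control.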
Cytochrome P450 1A2 (Homo sapiens), sequence (P05177 whole entry, looked up): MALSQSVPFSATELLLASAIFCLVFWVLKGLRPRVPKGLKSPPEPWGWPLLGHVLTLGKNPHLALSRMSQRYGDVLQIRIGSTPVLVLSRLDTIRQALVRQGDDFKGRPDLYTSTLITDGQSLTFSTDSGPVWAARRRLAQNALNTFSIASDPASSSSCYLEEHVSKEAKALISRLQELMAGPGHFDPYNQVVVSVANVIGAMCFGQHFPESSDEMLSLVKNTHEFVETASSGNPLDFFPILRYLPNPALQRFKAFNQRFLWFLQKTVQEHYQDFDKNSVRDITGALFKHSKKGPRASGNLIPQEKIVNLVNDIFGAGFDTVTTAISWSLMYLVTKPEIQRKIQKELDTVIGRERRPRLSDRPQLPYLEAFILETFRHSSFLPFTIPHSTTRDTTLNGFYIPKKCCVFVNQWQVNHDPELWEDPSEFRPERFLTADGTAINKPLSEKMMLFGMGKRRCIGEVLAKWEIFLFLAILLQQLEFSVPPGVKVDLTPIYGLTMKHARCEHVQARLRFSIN
With `CCOCCOCCO`, the Potency result is “inactive”.
For the compound `CC1=CCC(C(C)(C)O)CC1` (configuration not stated), the Potency result was “inactive”.
Take `CC(=O)Oc1ccccc1C(=O)Nc1ncc([N+](=O)[O-])s1`: the Potency was 6.46 µM (active) and 7.76 µM (active).
Take `CC(=O)c1ccccn1`: the Potency is 64 µM (active) and inactive.
On the same count and under the same terms, in the case of `Cc1cccc(N(C)C(=S)Oc2ccc3ccccc3c2)c1` it was 10 µM (active) and 9.77 µM (active); in that of `NC=O`, “inactive”.
On the same count and under the same terms, in the case of `O=CCCCC=O` it was “inactive”; in that of `COc1ccc(C(=O)CC(=O)c2ccc(C(C)(C)C)cc2)cc1`, 34.1 µM (active).
Still for that read-out and setting: the value for `Cc1[nH]c(=O)c(C#N)cc1-c1ccncc1` was 56.4 µM (active) and inactive; that for `C#C[C@]1(O)CC[C@H]2[C@@H]3CCC4=Cc5oncc5C[C@]4(C)[C@H]3CC[C@@]21C` was “inactive”; that for `Nc1ncnc2nc[nH]c12` was “inactive”.
`O=C(COc1ccc(Cl)cc1)N1CCN(Cc2ccc3c(c2)OCO3)CC1`: the Potency was 28.3 µM (active) and 17.4 µM (active).
The same measure, in the same setting: in the case of `Cc1c(C(N)=O)cc([N+](=O)[O-])cc1[N+](=O)[O-]` it was “inactive”.
On the same count and under the same terms, the value for `O=Cc1ccccc1O` was “inactive”.
Still for that read-out and setting: in the case of `C[Si](C)(C)O[Si](C)(C)C` it was “inactive”; in that of `O=C(O)c1ccccc1Nc1cccc(C(F)(F)F)c1`, 35.6 µM (active).
`CN(C)CCN(Cc1cccs1)c1ccccn1`: the Potency entry was “inactive and 27.5 µM (active)”.
The same measure, in the same setting: the value for `O=C(/C=C/c1ccccc1)OCc1ccccc1` was 11.2 µM (active) and 6.92 µM (active); that for `CCCC(=O)O` was “inactive”; that for `OC[C@H]1O[C@@H]2O[C@H]3[C@H](O)[C@@H](O)[C@@H](O[C@H]4[C@H](O)[C@@H](O)[C@@H](O[C@H]5[C@H](O)[C@@H](O)[C@@H](O[C@H]6[C@H](O)[C@@H](O)[C@@H](O[C@H]7[C@H](O)[C@@H](O)[C@@H](O[C@H]8[C@H](O)[C@@H](O)[C@@H](O[C@H]1[C@H](O)[C@H]2O)O[C@@H]8CO)O[C@@H]7CO)O[C@@H]6CO)O[C@@H]5CO)O[C@@H]4CO)O[C@@H]3CO` was “inactive”.
On the same count and under the same terms, in the case of `CCCCC(CC)COCC1CO1` (configuration not stated) it was “inactive”; in that of `Nc1ncn([C@@H]2O[C@H](CO)[C@@H](O)[C@H]2O)c(=O)n1`, “inactive”.
Turning to `CCOC(=O)C(C#N)=C(c1ccccc1)c1ccccc1`, the Potency is 3.56 µM (active) and 1.62 µM (active).
With `C[C@]12CCC(=O)C=C1CC[C@@H]1[C@@H]2C(=O)C[C@@]2(C)[C@H]1CC[C@]2(O)C(=O)CO`, the Potency result was “inactive”.
On the same count and under the same terms, in the case of `Nc1ccc(Nc2ccccc2)cc1` it was 35.2 µM (active) and 35.6 µM (active) and 31.7 µM (active); in that of `CCCCC(CC)COC(=O)c1ccc(N(C)C)cc1` (configuration not stated), 12.7 µM (active) and 7.1 µM (active) and 4.56 µM (active); in that of `C=C(C)C1CC=C(C)CC1` (configuration not stated), “inactive”.
As for `CCCc1c(OCCCCc2nn[nH]n2)ccc(C(C)=O)c1O`, the Potency was 35.6 µM (active) and 30.9 µM (active).
The same measure, in the same setting: the value for `O=S(=O)(O)c1ccc(O)cc1` was “inactive”; that for `O=C1c2cccc(O)c2C(=O)c2c(O)cccc21` was 9.03 µM (active) and 6.45 µM (active).
Same read-out and setting: the value for `S=C(NC1CCCCC1)NC1CCCCC1` was 78.1 µM (active) and inactive; that for `CCCCOCCOCCO` was “inactive”.
`C#C[C@]1(O)CC[C@H]2[C@@H]3CCc4cc(OC)ccc4[C@H]3CC[C@@]21C`: the Potency is 7.1 µM (active) and 9.77 µM (active).
On the same count and under the same terms, the value for `CC(C)(C)NC(=O)[C@H]1CC[C@H]2[C@@H]3CC[C@H]4NC(=O)C=C[C@]4(C)[C@H]3CC[C@]12C` was “inactive”.
